Test results reported in PubChem BioAssay AID1566 (Sanford-Burnham Center for Chemical Genomics, 2009).
In all, about 290,000 compounds went through this assay and about 1,800 (0.62%) were called active. Shown is part of a subset that was picked to be rich in actives. Values without a mark were called inactive. Rule as the data show it: active = inhibition above about 50%; inactive = the rest.

test: inhibition of NOD2-driven NF-kB reporter – cell-based, luminescence, uHTS, HEK293 (AID 1566); details: HEK293 NOD2/NF-kB luciferase reporter, at 4 µM, active compounds read high

Going from `COc1cc(/C=C/C(=O)OCC(=O)NC2CC2)cc(S(=O)(=O)N2CCc3ccccc32)c1OC` to `COc1ccccc1NS(=O)(=O)c1cccc(C(=O)NN=C2CCCC2)c1`, the inhibition falls from 15% to 4.3%.

Compared with `CCOc1cc(/C=C2\NC(=S)N(C)C2=O)ccc1OCc1ccc(C(=O)O)cc1`, `CN1C(=O)/C(=C/c2ccc(OCc3ccc(C(=O)O)cc3)c(Cl)c2)NC1=S` is higher in inhibition: -3% for the first, 33.9% for the second.

Compared with `O=C(NCCc1ccc(F)cc1)Nc1ccccc1`, `COc1ccc(N2CCN(CC(=O)NCc3ccccc3)CC2)cc1` is higher in inhibition: -13.6% for the first, -7.3% for the second.

First: CCCCNC(=S)N/N=C/c1cccc(OCC)c1O
Second: CCOc1ccccc1/C=N/Nc1ccccc1[N+](=O)[O-]
The inhibition of the first is higher: -5.1% for the first, -58% for the second.

Going from `CCCOc1ccc(/C=N/Nc2ccccc2[N+](=O)[O-])c(O)c1` to `CCCOc1ccc(/C=N/Nc2ccccc2[N+](=O)[O-])c(OCCC)c1`, the inhibition falls from 42.2% to 30.3%.

Going from `COc1ccc(N(CC(=O)NC(C)(C)C)C(=O)CCC(=O)Nc2nccs2)cc1` to `O=S(=O)(Nc1nccs1)c1ccc(NCc2cc(Br)cc(Br)c2O)cc1`, the inhibition rises from 5.1% to 6.8%.

Compared with `CC1=NNC(=O)C1C(c1ccccc1)C1C(=O)NN=C1C` (stereo unspecified), `Cc1c(NC(=O)c2ccccc2)cccc1[N+](=O)[O-]` is higher in inhibition: 20.3% for the first, 21.3% for the second.

Going from `CCCC(=O)N(CCN1CCOCC1)c1nc2c(OCC)cccc2s1` to `CCOc1ccccc1N1CCN(C(=O)c2c(Cl)cnn2C)CC1`, the inhibition rises from 5.2% to 9.1%.

First: COc1ccccc1CN1CCNC(=O)C1CC(=O)NCCCN1CCCC1=O (stereo unspecified)
Second: COc1ccccc1NC(=O)CN1CCCCC1
The inhibition of the first is higher: -4.3% for the first, -4.7% for the second.

Going from `Oc1ccc(Br)cc1CNc1nccs1` to `Cc1cc(C(=O)NCc2cccs2)ccc1[N+](=O)[O-]`, the inhibition rises from -5.1% to 0.2%.

First: CCOC(=O)c1[nH]c2ccc(OCC)cc2c1NC(=O)CN1CCC2(CC1)OCCO2
Second: CCOc1ccccc1NC(=O)CCc1nnc2ccc(N3CCC4(CC3)OCCO4)nn12
The inhibition of the first is higher: -2.2% for the first, -11.6% for the second.

First: COc1ccccc1N1CCN(C(=O)c2cc(C(=O)N3CCN(c4ccccc4OC)CC3)cc([N+](=O)[O-])c2)CC1
Second: CCn1c(SCC(=O)N2CCN(c3ccccc3)CC2)nnc1-c1c[nH]c2ccccc12
The inhibition of the first is lower: 3.5% for the first, 6.3% for the second.

Going from `COc1ccccc1C(C)NCC(=O)Nc1c(F)cccc1F` (stereo unspecified) to `COc1ccccc1C(CC(=O)Nc1ccc(Cl)cc1)c1ccc(OC(C)C)cc1` (stereo unspecified), the inhibition falls from 5.5% to 2.5%.

Going from `Cn1c(Sc2ccccc2Cl)c(C=O)c2ccccc21` to `Cn1c(Oc2ccc(Cl)cc2)c(C=O)c2ccccc21`, the inhibition rises from 36.9% to 48.5%.

Compared with `O=C(O)COc1ccccc1/C=N/n1c(C2CCCCC2)n[nH]c1=S`, `COc1ccc2c(c1)N(C(=O)CN1C(=O)C3CCCCC3C1=O)C(C)(C)C=C2C` (stereo unspecified) is lower in inhibition: 17.3% for the first, -4.7% for the second.

Compared with `CCOc1cc2c3c(c1)C(C)CC(C)(C)N3C(=O)C2=O` (stereo unspecified), `CCc1cc2c3c(c1)C(C)CC(C)(C)N3C(=O)C2=O` (stereo unspecified) is higher in inhibition: 10% for the first, 11.8% for the second.

First: O=S(=O)(c1ccccc1)N1CCC(O)(CSc2ccccc2)CC1
Second: Cc1ccc(SCC2(O)CCN(S(=O)(=O)c3ccc(Cl)cc3)CC2)cc1
The inhibition of the first is higher: 28.2% for the first, 17.7% for the second.

Going from `O=C(Cn1nnc(N2CCCC2)n1)N/N=C/c1ccc(Cl)cc1` to `CCC1c2ccc(C)n2CCN1C(=O)Nc1cc(Cl)ccc1OC` (stereo unspecified), the inhibition rises from -2.3% to 13.8%.

First: Cc1ccc(C(=O)O/N=C(\N)c2ccccn2)cc1
Second: N/C(=N\OC(=O)c1ccccc1)c1ccccn1
The inhibition of the first is lower: -94.8% for the first, -52.6% for the second.

First: CC(NC(=O)Nc1ccccn1)N1C(=O)C2C3C=CC(C3)C2C1=O (stereo unspecified)
Second: CC(O)c1cccc(NC(=O)CCC(=O)O)c1 (stereo unspecified)
The inhibition of the first is higher: 15.9% for the first, 0.6% for the second.

Compared with `CC(C)CC(=O)Nc1cccc(C(C)O)c1` (stereo unspecified), `O=C(CCSCc1cccc(Cl)c1)NCCC1=CCCCC1` is higher in inhibition: -0.6% for the first, 12.1% for the second.

First: CCn1cnc2cc(NS(=O)(=O)c3ccc(OC)c(OC)c3)ccc21
Second: COc1ccc(O)c(-c2[nH]ncc2C(=O)c2cccc(C)c2)c1
The inhibition of the first is lower: 0% for the first, 9.9% for the second.

Going from `COc1ccc(O)c(-c2[nH]ncc2C(=O)c2ccccc2C)c1` to `O=C(Cn1ncc2c3ccccc3n(Cc3ccc(F)cc3)c2c1=O)N1CCN(c2ncccn2)CC1`, the inhibition rises from 5.8% to 15.9%.

In the case of `CCN1C(=O)/C(=C/c2ccc(OCc3ccc(C(=O)O)cc3)c(Cl)c2)NC1=S`, the inhibition is reported as 57.5% (active).
With `CCOc1cccc(/C=N/NC(=S)Nc2ccccc2[N+](=O)[O-])c1O` the inhibition was 64.7% (active).
In the case of `Oc1c(Br)cc(Br)cc1CNc1nccs1`, the inhibition is reported as 57% (active).
With `O=S(=O)(c1ccccc1)N1CCC(O)(CSc2ccc(Cl)cc2)CC1` the inhibition was 56.9% (active).
In the case of `CC(O)c1cccc(NC(=O)Nc2cccc(NC(=O)Nc3cccc(C(C)O)c3)c2)c1` (stereo unspecified), the inhibition is reported as 73.1% (active).
